Among the data in PubChem BioAssay (EPA / NIEHS) are outcome and AC50 values, retold here.

Active and inactive are the calls of the source. Rule for the calls: active = hit-call score of the fitted dose curve at least 0.9, where 1 is the maximum; inactive = score below 0.9.

Read-out in this experiment: Lipase C (LIPC), LIPC (gene 3990)
Put plainly: LTEA_HepaRG_LIPC: Life Technologies and Expression Analysis (LTEA) Assay for Lipase C (LIPC) using HepaRG (AID 2283514). Conditions: mRNA level, 48 h; actives raise or lower the signal. Here is the method:
LTEA_HepaRG is a cell based, multiplexed-readout assay that uses HepaRG, a human liver cell line, with measurements taken at 48 hours after chemical dosing on a 96-well plate.LTEA_HepaRG_LIPC is one of 102 assay component(s) measured in the LTEA HepaRG cell culture assay. It is a marker of Steatosis.Data from the assay component LTEA_HepaRG_LIPC was analyzed into 1 endpoint. This assay endpoint, LTEA_HepaRG_LIPC, was analyzed with bidirectional fitting relative to DMSO as the negative control and baseline of activity. Using a type of inducible reporter, measures of mRNA induction for gain or loss-of-signal activity can be used to understand regulation of transcription factor activity. To generalize the intended target to other relatable targets, this assay endpoint is annotated to the esterase intended target family, where the subfamily is lipase.
A total of 1060 chemcials from the ToxCast library were tested in eight-point concentration-response experiments. Cell culture and cytotoxicity assays were conducted at Thermo Fisher Scientific's Custom Services facility (Madison, WI). A single lot of human HepaRG cells (Thermo Fisher Scientific, Frederick, MD) was used for the cell culture experiments. 96-well format collagen type I coated plates of human HepaRG cells were prepared using established methods. Briefly, cryopreserved HepaRG cells were thawed, plated at a density of approximately 100,000 cells/well in HepaRG Thaw, Plate, and General Purpose media (HPRG770, Thermo Fisher Scientific), and incubated for 48 hours. 0.5% DMSO was selected as vehicle control to balance the requisite need of DMSO in HepaRG cultures to maintain differentiation (for example, baseline metabolism, proportions of hepatocytes vs. cholangiocytes), while enabling further hepatic receptor pathway activation (for example, PXR and CAR) in response to chemical exposure. 48 hours after plating, the culture medium was replaced with HepaRG Serum-Free Incudtion Media. Cells were exposed to each test chemical in duplicate and maintained in CO2 incubators for another 48 hours. Chemical plates were thawed to room temperature and 200x concentrations of treatment groups were prepared. 8-point conentration-reponse curves were made with the highest exposure at 100 uM, followed by half-log dilutions, all in 0.5% DMSO. Each test plate contained variouse controls, induction positive controls (1mM phenobarbital), cytotoxicity positive controls ([…] aflatoxin B1), vehicle controls (0.5% DMSO), and total lysis controls (0.5% DMSO). Cell morphology images were taken using an Essen IncuCyte FLR automated microscope, with six 96-well plates imaged in about 24 minutes. Images were captured and exported and JPEG files. Spent culture media was transfered to black-well plates for the LDH assay, and remaining media was sorted at -80 C for later use. Cells were treated with RLT buffer and frozen until shipped for gene expression analysis. Total RNA was isolated from the cell suspension in 75 uL of Buffer RLT (Qiagen, Germantown, MD 20874) by Quintiles/Expression Analysis (Durham, NC) using a custom isolation procedure. Total RNA from each plate well was transferred to a preamplification plate. Fluidigm's 96.96 Dynamic ArrayTM (Fluidigm, Amsterdam, the Netherlands) technology was used for gene expression analyses by quantitative reverse transcription polymerase chain reaction (qRT-PCR, performed by Quintiles/Expression Analysis, Durham, NC)89. Standard TaqManTM Assays (Applied Biosystems/ThermoFisher Scientific, Foster City, CA) were used to assess the expression of 93 genes selected based on their selectivity and sensitivity to important hepatic receptors known to be modulated by environmental chemicals; importance in human hepatocyte functionality; and hepatotoxicity. […]
Regarding `OCC(CO)(CBr)CBr`, the result was inactive.
On to `N=C(N)c1ccc(OCCCCCOc2ccc(C(=N)N)cc2)cc1`, for which the AC50 was 3.64 µM (active).
With `CC(=O)Nc1ccc(O)cc1`, the compound was classed as inactive.
In the case of `CCCCCCCCCCCCOS(=O)(=O)O`, the AC50 was 80.4 µM (active).
Still for that read-out and setting: the value for `CCCCc1oc2ccccc2c1C(=O)c1cc(I)c(OCCN(CC)CC)c(I)c1` was 55.7 µM (active); that for `CS(=O)(=O)c1ccc([C@@H](CC2CCCC2)C(=O)Nc2cnccn2)cc1Cl` was 86.9 µM (active).
Same read-out and setting: for `Cc1[nH]nc2c1N=C(c1ccccc1Cl)c1cc([N+](=O)[O-])ccc1N2` the value was 11.2 µM (active).
For `CN(Cc1cnc2nc(N)nc(N)c2n1)c1ccc(C(=O)N[C@@H](CCC(=O)O)C(=O)O)cc1`, the compound was called inactive.
Consider `CCCCCCCCCCCCCCC`, for which the outcome was inactive.
As to `O=C(CCCN1CCC(O)(c2ccc(Cl)cc2)CC1)c1ccc(F)cc1`, the AC50 was 84.9 µM (active).
As for `CCCCC(CC)C(=O)O` (stereo unspecified), the outcome was inactive.
Same read-out and setting: the value for `CCCCC=O` was “inactive”; that for `O=C1NS(=O)(=O)c2ccccc21` was “inactive”; that for `O=C(c1ccccc1)c1ccccc1` was “inactive”.
The same measure, in the same setting: for `CN(C)CCOC(c1ccccc1)c1ccccc1` the value was “inactive”; for `CCC(C)c1ccccc1O` (stereo unspecified), “inactive”.

As usually defined, the AC50 is the concentration at which the activity in the assay is half-maximal.
